In PubChem BioAssay (NCATS) one finds Potency data, which are given here for 25 molecules.

This assay deals with ATP-dependent 6-phosphofructokinase (Trypanosoma brucei brucei) (UniProt O15648). As to the kind of experiment: qHTS Assay to Find Inhibitors of T. brucei phosphofructokinase: hit validation (AID 492961).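 Also: luminescence reports ADP formed as PFK phosphorylates fructose-6-phosphate with ATP; series mostly up to about 51 µM.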 The essentials:
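Measures ADP output of PFK (1.25 nM) at 0.1 mM ATP, 0.5 mM F6P, pH 8.0 TEA buffer with 5 mM MgCl2. No-enzyme wells define full inhibition; uninhibited enzyme wells define zero.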
On the technique in general: qHTS replaces the single test concentration by a dilution series.

Results filed as inconclusive are left out. Entries that show only a call come without a potency. Activity calls are given as the source filed them. Calls follow the shape of the dose curve; as a rule, active = well fitted inhibition curve with a large enough effect; inconclusive = small, poorly fitted or top-dose-only effect, or effect the other way; inactive = flat fitted curve, though single readings scatter.

Sequence of ATP-dependent 6-phosphofructokinase (Trypanosoma brucei brucei) (O15648 whole entry, looked up): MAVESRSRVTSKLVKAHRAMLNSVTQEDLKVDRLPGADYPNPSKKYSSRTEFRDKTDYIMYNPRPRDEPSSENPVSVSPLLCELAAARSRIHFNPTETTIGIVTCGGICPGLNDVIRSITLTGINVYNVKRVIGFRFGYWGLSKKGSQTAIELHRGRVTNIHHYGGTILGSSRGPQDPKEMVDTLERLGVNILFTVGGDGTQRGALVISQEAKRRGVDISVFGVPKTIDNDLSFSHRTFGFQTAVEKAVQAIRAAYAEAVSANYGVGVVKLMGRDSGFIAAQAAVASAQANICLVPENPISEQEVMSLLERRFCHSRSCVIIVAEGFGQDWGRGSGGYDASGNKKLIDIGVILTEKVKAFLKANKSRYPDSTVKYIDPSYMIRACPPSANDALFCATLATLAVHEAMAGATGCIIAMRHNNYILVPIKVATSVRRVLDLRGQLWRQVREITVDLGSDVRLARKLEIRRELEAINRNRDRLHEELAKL

`CN(C)CCCN1c2ccccc2C(C)(C)c2ccccc21`: the Potency result was “inactive”.

With `CC(O)CO` (stereo not given), the Potency entry was “inactive”.

With `CO[C@H](C(=O)[C@@H](O)[C@@H](C)O)C1Cc2cc3cc(O[C@H]4C[C@@H](O[C@H]5C[C@@H](O)[C@H](O)[C@@H](C)O5)[C@@H](O)[C@@H](C)O4)c(C)c(O)c3c(O)c2C(=O)[C@H]1O[C@H]1C[C@@H](O[C@H]2C[C@@H](O[C@H]3C[C@](C)(O)[C@H](O)[C@@H](C)O3)[C@H](O)[C@@H](C)O2)[C@H](O)[C@@H](C)O1` (stereo not given in full), the Potency result is “inactive”.

Regarding `CCN(CC)Cc1cc(Nc2ccnc3cc(Cl)ccc23)ccc1O`, the Potency entry is “inactive”.

For `CCOC(C)=O`, the Potency result is “inactive”.

Turning to `COC(=O)[C@H]1[C@H]2C[C@@H]3c4[nH]c5ccccc5c4CCN3C[C@H]2C[C@@H](OC(=O)c2cc(OC)c(OC)c(OC)c2)[C@@H]1OC`, the Potency result was “inactive”.

With `CC1=C(/C=C/C(C)=C/C=C/C(C)=C/C=C/C=C(C)/C=C/C=C(C)/C=C/C2=C(C)CCCC2(C)C)C(C)(C)CCC1`, the Potency result was “inactive”.

With `CN1C(=O)CN2CCc3ccccc3C2c2cc(Cl)ccc21` (stereo not given), the Potency entry was “inactive”.

Consider `CCC(=O)NCCC1CCc2ccc3c(c21)CCO3` (stereo not given), for which the Potency entry is “inactive”.

For `C[C@]12O[C@H](C[C@]1(O)CO)n1c3ccccc3c3c4c(c5c6ccccc6n2c5c31)CNC4=O`, the Potency result was “inactive”.

In the case of `CC1=C(/C=C/C(C)=C/C=C/C(C)=C/C=C/C=C(C)/C=C/C=C(C)/C=C/C2=C(C)C(=O)CCC2(C)C)C(C)(C)CCC1=O`, the Potency entry is “inactive”.

With `CCCCCCCCCCCCCCCC(=O)OCC(COC(=O)CCCCCCCCCCCCCCC)OC(=O)CCCCCCCCCCCCCCC`, the Potency result was “inactive”.

Take `C#C[C@]1(O)CC[C@H]2[C@@H]3CCC4=CCCC[C@@H]4[C@H]3C(=C)C[C@@]21CC`: the Potency entry is “inactive”.

Turning to `CCCCC(=O)O[C@]1(C(=O)CO)[C@H](C)C[C@H]2[C@@H]3CCC4=CC(=O)C=C[C@]4(C)[C@@]3(F)[C@@H](O)C[C@@]21C`, the Potency entry is “inactive”.

On to `CC(C)(C)NC(=O)[C@@H]1C[C@@H]2CCCC[C@@H]2CN1C[C@@H](O)[C@H](Cc1ccccc1)NC(=O)[C@H](CC(N)=O)NC(=O)c1ccc2ccccc2n1`, for which the Potency result was “inactive”.

Take `CC(=O)Oc1c(C)cc(OCC(O)CNC(C)C)c(C)c1C` (stereo not given): the Potency result was “inactive”.

Turning to `CO[C@H]1C[C@@H]2CC[C@@H](C)[C@@](O)(O2)C(=O)C(=O)N2CCCC[C@H]2C(=O)O[C@H]([C@H](C)C[C@@H]2CC[C@@H](OCCO)[C@H](OC)C2)CC(=O)[C@H](C)/C=C(\C)[C@@H](O)[C@@H](OC)C(=O)[C@H](C)C[C@H](C)/C=C/C=C/C=C/1C`, the Potency entry is “inactive”.

On to `C[C@]12CCC(=O)C=C1CC[C@@H]1[C@@H]2[C@@H](O)C[C@@]2(C)[C@H]1CC[C@]2(O)C(=O)COP(=O)(O)O`, for which the Potency result was “inactive”.

For `CCN(CC)CCOc1ccc(-c2nc3cc(Cl)ccc3s2)cc1`, the Potency entry was “inactive”.

Regarding `O=CCCCC=O`, the Potency entry was “inactive”.

For `Cc1cn([C@H]2C[C@H](O)[C@@H](CO)O2)c(=O)[nH]c1=O`, the Potency entry was “inactive”.

Take `O=C(O)CN(CCN(CC(=O)O)CC(=O)O)CC(=O)O`: the Potency entry was “inactive”.

With `O=C(O)CCC(=O)C(=O)O`, the Potency entry is “inactive”.

As to `Cc1ccccc1`, the Potency result is “inactive”.

Take `C=C1C(=CC=C2CCC[C@@]3(C)[C@@H]2CC[C@H]3[C@H](C)CCCC(C)C)C[C@@H](O)C[C@@H]1O`: the Potency entry is “inactive”.
